# Measurements from PubChem BioAssay (Tox21).
# Results filed as inconclusive are left out. A call without a number means that no potency is given here. Where a structure was tested more than once in an assay, its records may differ in their call. Activity calls are given as the source filed them. Unless noted, the call rests on the fitted dose curve.
# Assays:
# [1] = Nuclear factor erythroid 2-related factor 2/antioxidant responsive element (Nrf2/ARE) small molecule agonists: luciferase reporter gene qHTS assay in human keratinocytes (AID 1919969); further: nearly all actives have a fitted effect of over 35% in size
# [2] = molecular target: Gonadotropin-releasing hormone receptor (Homo sapiens) (UniProt P30968); assay: Human gonadotropin-releasing hormone receptor (GnRHR) small molecule agonists, calcium flux assay in GnRHR-HEK293 cells (AID 1920063); further: nearly all actives have a fitted effect of over 35% in size
# How it was run: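 Cells: HEK293 stably expressing human GnRHR. Steps: overnight (18 h) culture, 1 h calcium dye loading at 37 C, compound addition, kinetic fluorescence read at 480/540 nm. Each compound tested at 15 concentrations in triplicate.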
# [3] = molecular target: KiSS-1 receptor (Homo sapiens) (UniProt Q969F8); assay: Human kisspeptin (KISS1R) small molecule agonists, calcium flux assay in KISS1R-HEK293 cells (AID 1920064; active means well fitted activation curve with a large enough effect in the repeat runs)
# How it was run: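 Cells plated and incubated 18 h; dye added, 1 h at 37 C; compounds in DMSO pinned in; signal read at 480/540 nm every second for 3 min. Each compound tested at 15 concentrations in triplicate.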
# [4] = G protein-coupled receptor (GPCR) small molecule agonists, calcium flux assay: HEK293 wild type cell line counter screen (AID 1920065)
# How it was run: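 Counter-screen of the Tox21 10K library for non-specific calcium release: dye-loaded cells received compounds in DMSO and were monitored by kinetic fluorescence (480/540 nm, 3 min). Fifteen concentrations, run in triplicate.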
# [5] = p53 small molecule agonists, cell-based qHTS assay with human liver microsomes (AID 1963577);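 further: p53 response element beta-lactamase reporter cells with liver microsomes plus NADPH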
# How it was run: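 Metabolically competent format: test substances, human liver microsomes and NADPH (both 0.5 mg/mL final) incubated with p53RE-bla cells 16 h at 37 C. Beta-lactamase reporter signal then quantified by fluorescence.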
# [6] = p53 small molecule agonists, cell-based qHTS assay with rat liver microsomes (AID 1963578)
# How it was run: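 Each plate received p53RE-bla cells, then compound, then rat liver microsomes and NADPH (both 0.5 mg/mL final). Plates were held 16 h at 37 C, and beta-lactamase activity was detected with LiveBLAzer over 2 h.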
# [7] = p53 small molecule agonists, cell-based qHTS assay with human liver microsomes: qHTS cell viability counter screen (AID 1963579); further: nearly all actives have a fitted effect of over 45% in size
# How it was run: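 Tox21 library compounds, delivered from DMSO stocks, were tested on p53RE-bla cells together with 0.5 mg/mL human liver microsomes and 0.5 mg/mL NADPH (final) over 16 h at 37 C; CellTiter-Glo luminescence served as the cytotoxicity measure.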
# [8] = p53 small molecule agonists, cell-based qHTS assay with rat liver microsomes: qHTS cell viability counter screen (AID 1963580); further: nearly all actives have a fitted effect of over 45% in size
# How it was run: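 Intracellular ATP, by CellTiter-Glo luminescence, defines viability. HCT-116 p53RE-bla cells, 4,000 per well, were compound-treated in the presence of rat liver microsomes and NADPH for 16 h at 37 C.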
# [9] = p53 small molecule agonists, cell-based qHTS assay: qHTS cell viability counter screen (AID 1963581); further: nearly all actives have a fitted effect of over 45% in size
# How it was run: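 Cells: HCT-116 with p53 response element-driven beta-lactamase. Treatment: 16 h, 37 C, compounds in DMSO. Read: CellTiter-Glo luminescence after 30 min RT.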
# [10] = p53 small molecule agonists, cell-based qHTS assay (AID 1963582; active means well fitted activation curve with a large enough effect in the signal ratio in the repeat runs, not every such curve was filed as active; the % refers to the signal ratio)
# How it was run: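 Quantitative HTS in p53RE-bla cells: after a 5 h settling period, compounds delivered in DMSO were left on cells for 16 h at 37 C, and reporter induction was measured as fluorescence following 2 h substrate loading.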
# [11] = molecular target: 5-hydroxytryptamine receptor 2A (Homo sapiens) (UniProt P28223); assay: 5-hydroxytryptamine receptor 2A (HTR2A) small molecule antagonists, cell-based qHTS assay (AID 1963586); further: nearly all actives have a fitted effect of over 45% in size
# How it was run: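 Antagonist-mode intracellular calcium assay: DOI (4 nM) added after 5 min compound pre-incubation at room temperature to dye-loaded HTR2A-CHO cells. Fluorescence followed for 3 min, sampled every second.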
# [12] = molecular target: 5-hydroxytryptamine receptor 2A (Homo sapiens) (UniProt P28223); assay: 5-hydroxytryptamine receptor 2A (HTR2A) small molecule agonists, cell-based qHTS assay (AID 1963587); further: nearly all actives have a fitted effect of over 30% in size; further: potency means the concentration at half of the fitted maximal effect
# How it was run: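 Kinetic calcium-flux fluorescence (2 min, 1 sec intervals) after compound addition in agonist mode. HTR2A-CHO cells were cultured 18 h, then dye-loaded 1 h at 37 C.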
# [13] = molecular target: Muscarinic acetylcholine receptor M1 (Homo sapiens) (UniProt P11229); assay: Cholinergic receptor muscarinic 1 (CHRM1) small molecule antagonists, cell-based qHTS assay (AID 1963588); further: nearly all actives have a fitted effect of over 40% in size
# How it was run: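 CHRM1-CHO calcium-flux assay, antagonist mode. Cells were seeded 18 h, dye-loaded 1 h at 37 C and given compound for 5 min at RT, then acetylcholine was added at 50nM. FDSS fluorescence was read 3 min; 15 concentrations, three runs.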
# [14] = molecular target: Muscarinic acetylcholine receptor M1 (Homo sapiens) (UniProt P11229); assay: Cholinergic receptor muscarinic 1 (CHRM1) small molecule agonists, cell-based qHTS assay (AID 1963589); further: nearly all actives have a fitted effect of over 35% in size
# How it was run: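 Agonist-mode qHTS in CHO cells stably carrying human muscarinic M1. Intracellular calcium is tracked by fluorescence every second after compound transfer; each compound runs at 15 concentrations in three independent runs.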
# [15] = cAMP Responsive Elements (CRE) small molecule agonists, cell-based qHTS assay (AID 1963590)
# How it was run: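 Agonist mode qHTS in CRE-bla HEK 293T cells: compounds dosed from DMSO for 3 h at 37 C/5% CO2, followed by LiveBLAzer B/G FRET substrate for 2 h at room temperature.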
# [16] = cAMP Responsive Elements (CRE) small molecule antagonists, cell-based qHTS assay (AID 1963591; active means well fitted inhibition curve with a large enough effect in the signal ratio in the repeat runs, not every such curve was filed as active; the % refers to the signal ratio)
# How it was run: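 Antagonist mode: test compounds are co-incubated with the adenylyl cyclase activator NKH477 (0.25 uM final) on CRE-bla HEK293T cells for 3 h at 37 °C, followed by LiveBLAzer substrate loading.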
# [17] = molecular target: D(2) dopamine receptor (Homo sapiens) (UniProt P14416); assay: Dopamine D2 receptor (DRD2) small molecule agonists, cell-based qHTS assay (AID 1963594); further: nearly all actives have a fitted effect of over 35% in size
# How it was run: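 cAMP accumulation in DRD2-HEK293 cells measured by HTRF after 1 h detection; compounds added 10 min before NKH477 (200nM […]) forskolin-analogue stimulation, 30 min at room temperature, with Ro20-1724 present at 0.1 mM final.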
# [18] = molecular target: D(2) dopamine receptor (Homo sapiens) (UniProt P14416); assay: Dopamine D2 receptor (DRD2) small molecule antagonists, cell-based qHTS assay (AID 1963595; active means well fitted inhibition curve with a large enough effect in the signal ratio in the repeat runs, with a control signal flat; the % refers to the signal ratio)
# How it was run: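 Readout: HTRF cAMP, cAMP-d2 competing with cellular cAMP for anti-cAMP cryptate, read after 1 h. Cells: DRD2-HEK293. Conditions: 0.1 mM Ro20-1724, 12 nM quinpirole, 200 nM NKH477, 30 min RT.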
# [19] = molecular target: Beta-2 adrenergic receptor (Homo sapiens) (UniProt P07550); assay: Adrenergic beta2 receptor (ADRB2) small molecule antagonists, cell-based qHTS assay (AID 1963592); further: series mostly up to about 92 µM; nearly all actives have a fitted effect of over 50% in size
# How it was run: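 Cells (CHO, stable ADRB2 overexpression) incubated 18-20hr at 37C; compounds added from DMSO; agonist mix (1nM isoproterenol, 100uM IBMX, 25uM Ro-20-1724) added; 0.5hr RT; d2-cAMP and anti-cAMP-cryptate added; 1hr RT; 665/615 nm read.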
# [20] = molecular target: Beta-2 adrenergic receptor (Homo sapiens) (UniProt P07550); assay: Adrenergic beta2 receptor (ADRB2) small molecule agonists, cell-based qHTS assay (AID 1963593);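 further: CHO cells stably overexpressing human ADRB2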
# How it was run: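 CHO cells stably over-expressing ADRB2 were plated overnight at 37C, then dosed with compounds plus a stimulation mix containing 100uM IBMX and 25uM Ro-20-1724 for 0.5hr at room temperature. cAMP was measured by HTRF competition, 1hr.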
# Chain of KiSS-1 receptor (Homo sapiens) (Q969F8 whole entry, looked up): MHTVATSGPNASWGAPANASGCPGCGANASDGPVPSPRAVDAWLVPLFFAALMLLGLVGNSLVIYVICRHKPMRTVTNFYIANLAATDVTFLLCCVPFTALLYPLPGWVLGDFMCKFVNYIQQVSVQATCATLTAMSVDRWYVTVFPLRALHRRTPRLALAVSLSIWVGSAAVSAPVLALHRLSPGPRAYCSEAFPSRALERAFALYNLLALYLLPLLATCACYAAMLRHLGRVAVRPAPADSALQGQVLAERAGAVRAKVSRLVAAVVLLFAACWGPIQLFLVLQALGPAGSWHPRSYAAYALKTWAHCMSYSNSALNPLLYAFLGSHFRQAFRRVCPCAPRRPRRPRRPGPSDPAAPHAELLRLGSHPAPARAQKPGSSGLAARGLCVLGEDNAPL
# Chain of Gonadotropin-releasing hormone receptor (Homo sapiens) (P30968 whole entry, looked up): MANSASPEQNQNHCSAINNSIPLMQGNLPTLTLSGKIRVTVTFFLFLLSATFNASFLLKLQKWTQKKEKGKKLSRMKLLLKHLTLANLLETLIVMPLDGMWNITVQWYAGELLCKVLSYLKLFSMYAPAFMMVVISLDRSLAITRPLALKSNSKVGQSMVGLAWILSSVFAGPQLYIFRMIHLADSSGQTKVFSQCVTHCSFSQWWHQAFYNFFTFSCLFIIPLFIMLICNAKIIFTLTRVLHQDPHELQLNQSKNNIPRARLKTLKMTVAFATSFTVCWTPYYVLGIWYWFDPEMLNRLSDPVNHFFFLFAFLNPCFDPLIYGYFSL
# Chain of D(2) dopamine receptor (Homo sapiens) (P14416 whole entry, looked up): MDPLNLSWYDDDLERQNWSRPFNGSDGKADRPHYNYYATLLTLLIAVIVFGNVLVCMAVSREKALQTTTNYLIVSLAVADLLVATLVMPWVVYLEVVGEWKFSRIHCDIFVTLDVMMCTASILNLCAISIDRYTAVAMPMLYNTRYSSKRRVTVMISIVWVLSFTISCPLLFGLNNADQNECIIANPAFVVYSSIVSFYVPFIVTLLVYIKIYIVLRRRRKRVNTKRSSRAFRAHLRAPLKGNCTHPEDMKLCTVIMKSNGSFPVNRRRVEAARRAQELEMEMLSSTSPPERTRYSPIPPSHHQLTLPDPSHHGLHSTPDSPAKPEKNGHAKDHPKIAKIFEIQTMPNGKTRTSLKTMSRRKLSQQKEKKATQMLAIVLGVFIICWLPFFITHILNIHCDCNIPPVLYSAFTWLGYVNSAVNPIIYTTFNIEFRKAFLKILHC
# Chain of Beta-2 adrenergic receptor (Homo sapiens) (P07550 whole entry, looked up): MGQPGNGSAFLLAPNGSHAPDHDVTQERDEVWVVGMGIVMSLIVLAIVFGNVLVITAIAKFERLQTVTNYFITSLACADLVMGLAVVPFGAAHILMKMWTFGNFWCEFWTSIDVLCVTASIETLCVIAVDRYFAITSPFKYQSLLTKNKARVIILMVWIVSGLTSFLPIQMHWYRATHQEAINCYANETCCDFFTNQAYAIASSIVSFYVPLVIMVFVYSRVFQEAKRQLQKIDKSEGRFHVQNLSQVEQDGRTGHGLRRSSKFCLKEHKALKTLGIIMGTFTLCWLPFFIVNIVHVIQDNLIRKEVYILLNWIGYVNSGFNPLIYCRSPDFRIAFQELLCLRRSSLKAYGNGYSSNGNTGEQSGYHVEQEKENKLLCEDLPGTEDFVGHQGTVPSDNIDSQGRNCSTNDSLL
# Chain of Muscarinic acetylcholine receptor M1 (Homo sapiens) (P11229 whole entry, looked up): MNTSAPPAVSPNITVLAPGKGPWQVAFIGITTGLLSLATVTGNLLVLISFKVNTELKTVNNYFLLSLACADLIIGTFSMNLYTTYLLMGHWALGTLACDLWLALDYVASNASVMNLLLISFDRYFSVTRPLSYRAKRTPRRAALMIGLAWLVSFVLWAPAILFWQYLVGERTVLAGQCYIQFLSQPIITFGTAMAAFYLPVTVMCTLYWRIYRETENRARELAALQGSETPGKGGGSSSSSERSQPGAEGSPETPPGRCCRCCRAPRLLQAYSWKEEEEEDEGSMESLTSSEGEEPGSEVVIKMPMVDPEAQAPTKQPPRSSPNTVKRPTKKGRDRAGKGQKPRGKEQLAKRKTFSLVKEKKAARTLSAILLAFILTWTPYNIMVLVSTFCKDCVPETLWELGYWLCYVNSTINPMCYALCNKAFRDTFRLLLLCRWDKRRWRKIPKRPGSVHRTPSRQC
# Chain of 5-hydroxytryptamine receptor 2A (Homo sapiens) (P28223 whole entry, looked up): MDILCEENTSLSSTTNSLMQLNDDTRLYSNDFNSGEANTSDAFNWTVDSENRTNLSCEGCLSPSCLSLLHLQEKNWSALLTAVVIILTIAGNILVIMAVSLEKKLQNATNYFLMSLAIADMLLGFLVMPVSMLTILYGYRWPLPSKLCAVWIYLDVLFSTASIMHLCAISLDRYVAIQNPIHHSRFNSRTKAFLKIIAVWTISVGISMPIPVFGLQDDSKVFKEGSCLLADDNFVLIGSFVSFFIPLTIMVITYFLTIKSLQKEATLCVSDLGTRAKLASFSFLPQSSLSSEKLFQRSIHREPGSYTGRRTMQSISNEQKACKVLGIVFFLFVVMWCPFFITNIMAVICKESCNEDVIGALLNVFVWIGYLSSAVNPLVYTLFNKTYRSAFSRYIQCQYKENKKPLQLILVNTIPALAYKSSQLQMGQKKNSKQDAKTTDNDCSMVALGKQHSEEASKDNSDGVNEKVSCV
compound,measurement,setting,value
[Cl][Sn]([Cl])([Cl])[Cl],Potency,[1],inactive
same,Potency,[2],inactive
same,Potency,[3],inactive
same,Potency,[4],inactive
same,Potency,[5],inactive
same,Potency,[6],inactive
same,Potency,[7],inactive
same,Potency,[8],inactive
same,Potency,[9],inactive
same,Potency,[10],inactive
same,Potency,[11],inactive
same,Potency,[12],inactive
same,Potency,[13],inactive
same,Potency,[14],inactive
same,Potency,[15],inactive
same,Potency,[16],inactive
same,Potency,[17],inactive
same,Potency,[18],inactive
Clc1cc2c(cc1Cl)Oc1cc(Cl)c(Cl)cc1O2,"activity, positive = activation",[1],4.08% [at 0.349 µM] (inactive)
same,activity change,[2],"1.13% [at 0.217 µM, stronger effect = higher value] (inactive)"
same,activation,[3],-3.37% [at 0.29 µM] (inactive)
same,activation,[4],0.634% [at 0.217 µM] (inactive)
same,activation,[5],0.165% [at 0.249 µM] (inactive)
same,activation,[6],-1.51% [at 0.249 µM] (inactive)
same,"activity change, negative = cytotoxicity",[7],-6.87% [at 0.249 µM] (inactive)
same,"activity change, negative = cytotoxicity",[8],0.149% [at 0.249 µM] (inactive)
same,"activity change, negative = cytotoxicity",[9],1.19% [at 0.249 µM] (inactive)
same,activation,[10],1.03% [at 0.249 µM] (inactive)
same,activation,[15],0.0128% [at 0.349 µM] (inactive)
same,"activity change, negative = inhibition",[16],-0.651% [at 0.349 µM] (inactive)
same,activation,[17],0.882% [at 0.349 µM] (inactive)
same,"activity change, negative = inhibition",[18],-6.33% [at 0.348 µM] (inactive)
CCC(C)(c1ccc(O)cc1)c1ccc(O)cc1,Potency,[1],inactive
same,Potency,[2],inactive
same,Potency,[3],inactive
same,Potency,[4],inactive
same,Potency,[5],inactive
same,Potency,[6],inactive
same,Potency,[7],inactive
same,Potency,[8],inactive
same,Potency,[9],inactive
same,Potency,[11],inactive
same,Potency,[12],inactive
same,Potency,[13],inactive
same,Potency,[14],inactive
same,Potency,[15],inactive
same,Potency,[16],inactive
same,Potency,[19],inactive
same,Potency,[20],inactive
same,Potency,[17],inactive
CC1(C)C(C(=O)OC(C#N)c2cccc(Oc3ccccc3)c2)C1(C)C (stereo not given),Potency,[1],inactive
same,Potency,[2],inactive
same,Potency,[3],inactive
same,Potency,[4],inactive
same,Potency,[5],inactive
same,Potency,[6],inactive
same,Potency,[7],inactive
same,Potency,[8],inactive
same,Potency,[9],inactive
same,Potency,[10],inactive
same,Potency,[11],inactive
same,Potency,[12],39.2 µM (active) and inactive
same,Potency,[13],inactive
same,Potency,[14],inactive
same,Potency,[15],inactive
same,Potency,[16],inactive
same,Potency,[19],inactive
same,Potency,[17],inactive
same,Potency,[18],inactive
ClC1=C(Cl)[C@]2(Cl)[C@H]3[C@H]([C@@H]4C=C[C@H]3C4)[C@@]1(Cl)C2(Cl)Cl,Potency,[1],inactive
same,Potency,[2],inactive
same,Potency,[3],inactive
same,Potency,[4],inactive
same,Potency,[5],inactive
same,Potency,[6],inactive
same,Potency,[7],inactive
same,Potency,[8],inactive
same,Potency,[9],inactive
same,Potency,[10],inactive
same,Potency,[11],inactive
same,Potency,[12],inactive
same,Potency,[13],inactive
same,Potency,[14],inactive
same,Potency,[15],inactive
same,Potency,[16],inactive
same,Potency,[19],inactive
same,Potency,[17],inactive
same,Potency,[18],inactive
CC(C)N1C(=O)N(c2ccccc2)CSC1=NC(C)(C)C,Potency,[1],inactive
same,Potency,[2],inactive
same,Potency,[3],inactive
same,Potency,[4],inactive
same,Potency,[5],inactive
same,Potency,[6],inactive
same,Potency,[7],inactive
same,Potency,[8],inactive
same,Potency,[9],inactive
same,Potency,[11],inactive
same,Potency,[12],inactive
same,Potency,[13],inactive
same,Potency,[14],inactive
same,Potency,[19],inactive
same,Potency,[20],inactive
same,Potency,[17],inactive
same,Potency,[18],inactive
CC1COC(Cn2cncn2)(c2ccc(Oc3ccc(Cl)cc3)cc2Cl)O1 (stereo not given),Potency,[1],inactive
same,Potency,[2],inactive
same,Potency,[3],inactive
same,Potency,[4],inactive
same,Potency,[5],inactive
same,Potency,[6],inactive
same,Potency,[7],inactive
same,Potency,[8],inactive
same,Potency,[9],inactive
same,Potency,[11],inactive
same,Potency,[12],inactive
same,Potency,[14],inactive
same,Potency,[19],inactive
same,Potency,[17],inactive
same,Potency,[18],inactive
